# MCF10A rerep: DNA re-replication induction in MCF 10a cells; Potency, µM (highest dose often 46.1 µM), inactives show top-dose activity, positive = re-replication, most hits filed as activators; hit rate 2.9% among 350,000; MCF 10A DNA re-replication, Hoechst nuclear intensity, 48 h; AID 624296; further: % of control where 0% means no effect; nearly all actives have a fitted effect of over 50% in size
# KB-V1 cytotox: KB-V1 MDR subline cytotoxicity; hit rate 3.4% among 400,000; KB-V1 MDR cells viability, CellTiter-Glo, 72 h; Potency, µM (titrated, usually from 46.1 µM), hits mostly cytotoxic; AID 1347076; further: on the % scale 0 is the no-effect control and ±100 the full control effect; nearly all actives have a fitted effect of over 60% in size
#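 Potencies derive from concentration-effect curves fitted to normalized luminescence (CellTiter-Glo) of KB-V1 cells treated for 72 h at 37 degrees C in phenol-red-free DMEM containing 10% FBS.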
# KB-3-1 tox: KB-3-1 parental cell cytotoxicity; Potency, µM (titrated, usually from 46.1 µM), most hits filed as cytotoxic; KB-3-1 viability, CellTiter-Glo ATP luminescence, 72 h; hit rate 1.4% among 400,000; further: on the % scale 0 is the no-effect control and ±100 the full control effect; nearly all actives have a fitted effect of over 60% in size
#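 Cytotoxicity in the drug-sensitive parental line KB-3-1 was scored as loss of CellTiter-Glo luminescence following 72 h incubation with compound. Values come from curve fitting of normalized concentration-response data.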
# SW480 rerep: inducers of DNA re-replication in SW480 colon cancer cells | SW480 DNA re-replication, Hoechst DNA content imaging, 48 h | Potency, µM (highest dose often 46.1 µM), for inactives: top-dose re-replication activation, most hits filed as activators | hit rate 1.8% among 340,000 | AID 624297; further: % of control where 0% means no effect; nearly all actives have a fitted effect of over 55% in size
#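 DNA re-replication was detected as more nuclei of elevated Hoechst intensity after 48 hr exposure to compound (23 nL pinned per well of 250 cells).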
# ELG1 DNA repair: ELG1-dependent DNA repair inhibition | hit rate 2.3% among 330,000 | HEK293T ELG1-luciferase reporter, luminescence, 16 h; DNA damage induced by 5-fluorouridine | Potency, µM (top dose mostly 46.1 µM), inactives show top-dose activity change, negative = inhibition, actives largely listed as inhibitors | AID 504467; further: on the % scale 0 is the no-effect control and ±100 the full control effect; nearly all actives have a fitted effect of over 55% in size
#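 Step one: seed 2,000 cells per well. Step two: pin-transfer compound or DMSO alongside 5-fluorouridine. Step three: incubate 16 hr, 37 °C, 5% CO2. Step four: add ONE-Glo, wait 30 min, read luminescence.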
# * hit, by the source's call; i = inactive; ? = inconclusive; . = no result shown; [ ] = another dose, or the depositor's remark. The list is not random: actives were taken first. Their share in the collection is about 8.2%. The call rests on the fitted dose curve; in most records, active means well fitted curve in the direction sought with a large enough effect; inconclusive means small, poorly fitted or top-dose-only effect, or another doubt; inactive means no such curve, though single readings can be large; an effect the other way counts as inactive or inconclusive. Potency means the concentration at half of the fitted maximal effect.
SMILES,MCF10A rerep,KB-V1 cytotox,KB-3-1 tox,SW480 rerep,ELG1 DNA repair
O=C(c1ccccc1O)N1N=C(c2ccccc2)CC1(O)C(F)(F)F (centres undefined),21µM*,i,i,?,?
Cc1ccc(Cc2c(-c3ccc(C#N)cc3)nc3c4ccccc4ccn23)cc1,.,?,i,.,.
COc1ccc(/C=N/NC(=O)C2COc3ccccc3O2)cc1OC (centres undefined),-8%,i,i,-4%,4%
Cn1c2ccc(F)cc2c2ncn(Cc3ccco3)c(=O)c21,?,4.1µM*,i,0%,?
N#C/C(=C(/O)c1ccc(F)cc1)c1nc2ccccc2s1,?,?,8.2µM*,-1%,-7%
CCN(CC)S(=O)(=O)c1ccc(N2CCOCC2)c(NC(=O)COc2ccccc2)c1,-10%,i,i,-21%,?
COc1ccc(-c2cc(C(F)(F)F)nc(SCC(=O)N3CCOCC3)n2)cc1OC,?,i,i,-5%,8.2µM*
CCCC(=O)N1CCN(c2ccc(NC(=O)c3cccs3)cc2Cl)CC1,-5%,i,i,0%,7.3µM*
CCOC(=O)c1cnc2c(ccc3ccccc32)c1Nc1ccc(C(C)=O)cc1,.,16µM*,?,.,.
COc1ccc(Br)cc1CN1CCCC(C(=O)N2CCCCC2)C1 (centres undefined),15%,i,i,2%,-10%
CC(=O)Nc1ccc2c(CSc3nnc(-c4cccnc4)n3-c3ccc(C)cc3C)cc(=O)oc2c1,2%,i,i,-18%,9.2µM*
CC(=NNC(N)=S)c1ccc2cc3c(cc2c1)OCO3,.,0.58µM*,?,.,.
CCN(CC)Cc1c(C(=O)N/N=C/c2cccc(OCc3cccc(Cl)c3)c2)nnn1-c1nonc1N,2%,i,i,2%,4%
Cc1ccccc1S(=O)(=O)N1CCN(C)CC1,?,i,i,11%,-11%
CCOC(=O)c1c(C)[nH]c(C)c1C(=O)COC(=O)/C=C/c1cccc(F)c1,-3%,i,i,4%,-27%
Cc1cc(C#Cc2c(-c3ccccc3)n(C)c3ccccc23)ccc1F,8.2µM*,i,i,-11%,-5%
COc1ccccc1CNc1nc2cc(-c3ccsc3)sc2c(=O)n1C,.,21µM*,?,.,.
CN(C)CCCN(C(=O)c1ccc2c(c1)CCCC2)c1nc2ccc(F)cc2s1,?,4.1µM*,i,?,11%
NC(=O)c1ccc(NC(=O)COC(=O)c2c3c(nc4ccccc24)/C(=C\c2cccs2)CCC3)cc1,23µM*,i,i,21µM*,7.3µM*
COc1cc(NC(c2ccccc2)c2ccccc2)cc(OC)c1OC,-2%,i,i,-2%,-3%
COc1ccc([C@H]2CC(=O)C=C(c3cccc(C#N)c3)C2)cc1,-7%,i,i,?,?
COC(=O)c1scc(C)c1NS(=O)(=O)c1ccc(NC(C)=O)cc1,-2%,i,i,-34%,-1%
CCN(CC)CCN(C(=O)/C=C/c1cccs1)c1nc2ccc(OC)cc2s1,0%,i,i,-1%,.
CCc1ccc(NCc2cc3c(C)nn(-c4ccccc4)c3[nH]c2=O)cc1,?,18µM*,i,?,?
O=C(c1cnc2cc(-c3ccccc3)nn2c1)c1cc([N+](=O)[O-])ccc1O,.,i,?,.,.
SMILES,MCF10A rerep,KB-V1 cytotox,KB-3-1 tox,SW480 rerep,ELG1 DNA repair
O=C(CSC1=Nc2ccccc2C2CC=NN12)Nc1ccc(F)cc1Cl (centres undefined),?,?,i,8%,10%
COC(=O)Cn1c(=NC(=O)c2cc(-c3cccs3)nc3ccccc23)sc2cc(S(N)(=O)=O)ccc21,7.3µM*,?,i,?,9.2µM*
Cc1ccc(Nc2ncc3c(=O)[nH][nH]c(=O)c3n2)cc1,-19%,i,i,4%,.
Oc1ccccc1-c1nc(NCC2CCCO2)c2ccccc2n1 (centres undefined),?,?,?,-1%,23µM*
Cc1nc(SCC(=O)Nc2ccccc2)c2oc3ccccc3c2n1,12µM*,i,i,-7%,4%
CCOC(=O)N1CCN(C(=S)NC(=O)/C=C/c2ccc(C)cc2)CC1,-1%,?,i,-7%,0%
O=C(C=Cc1ccccc1)c1ccc([N+](=O)[O-])cc1,160%,i,i,16µM*,.
CC(C)(C)c1nc(NCCN2CCOCC2)c2nnn(Cc3ccccc3Cl)c2n1,?,i,?,28%,3%
O=[N+]([O-])c1cc(S(=O)(=O)Oc2ccccc2)ccc1Cl,?,?,?,3.3µM*,.
CC(C)Nc1nc(Cl)nc(N(C#N)CN2C(=O)c3ccccc3C2=O)n1,16µM*,i,?,?,?
COc1cccc(OC)c1C(=O)Nc1ccc(C(=O)c2ccncc2)cc1,-12%,i,i,0%,-7%
O=C(Cc1ccc(Cl)cc1)SCc1ccccc1,-3%,i,i,-5%,21%
O=C(NC1c2ccccc2-c2ccccc21)N1CCCCC1,14%,16µM*,?,9%,2%
Cc1ccc(-n2c(=O)c3cccnc3n2CC(=O)Nc2cc(C)cc(C)c2)cc1,.,i,i,.,.
CCOC(=O)c1ccc(NC(=O)NCCN2CCCCC2)cc1,?,i,16µM*,-4%,0%
COc1ccccc1C(=O)NC(=O)COC(=O)CNC(=O)c1ccc(Cl)c([N+](=O)[O-])c1,22%,i,i,1%,7%
c1ccc(CN(Cc2ccccc2)C(c2ccnc3ccccc23)c2nnnn2-c2ccc3c(c2)OCCO3)cc1 (centres undefined),.,18µM*,?,.,.
CC[C@@]12CCCN3CCc4c(n(c5ccccc45)C(=O)C1)[C@H]32,?,.,.,11µM*,.
COc1ccc2nc(SCC(=O)NC3CCCc4ccccc43)[nH]c2c1 (centres undefined),-1%,18µM*,?,-2%,-4%
CC1=Nc2cc(C(=O)NCCCOC(C)C)ccc2Sc2ccccc21,7.3µM*,?,?,?,?
C/C(=N\NC(=O)c1ccc(Cl)c(Cl)c1)c1ccccn1,-24%,i,?,?,?
